“And” between values parts separate entries of the source, which are not always exact repeats. Equal entries are not always repeated. The panel holds about 79,000 compounds, 15% with a hit somewhere; the sample as a whole holds those more often. The source made the active and inactive calls. No stated cut-off is given here; in the data, active means growth inhibition above about 70%; inactive means the rest.

This test is described as follows: NCI Yeast Anticancer Drug Screen. Data for the mlh1 rad18 strain (AID 175). To be noted: S. cerevisiae mlh1 rad18 strain growth inhibition; at 50.0 µM (retest, dose inferred, filed as 5.0); active compounds read high. A digest of the protocol:
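Test agents were incubated with a yeast strain of defined genotype (DNA damage repair defect). Inhibition of growth was derived by comparison with vehicle-exposed cultures.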
With `O=[N+]([O-])c1cc[n+]([O-])cc1`, the growth inhibition is 33% (inactive) and 53% (inactive). As for `CC1(C)CC(=O)C(/C=N/c2nc(-c3ccccc3)cs2)=C(O)C1`, the figure is 87% (active).

With `Nc1nc(N)c2nc(CNc3ccc(C(=O)NC(CCC(=O)O)C(=O)O)cc3F)cnc2n1` (stereo not drawn), the growth inhibition was 67% (inactive). `COC(=O)CC1(O)C(/C=C/c2ccccc2)C(C(=O)OC)C(=O)C(C(=O)OC)C1C(=O)OC` (stereo not drawn): the growth inhibition was 30% (inactive).

Take `CC(C)(C)c1ccc(NS(=O)(=O)c2ccc(N)cc2)cc1`: the growth inhibition is -5% (inactive). Next, `CCN(CC)CCNc1ccc([N+](=O)[O-])c2nc3ccccc3c(N)c12`: 15% (inactive). Next, `CCCCN(CCCC)C(=O)/C=C/c1ccccc1`: 88% (active). Consider `O=c1[nH]c(-c2ccccc2)nc2c1sc1nc3ccccc3n12`, for which the growth inhibition is 22% (inactive).

In the case of `O=[N+]([O-])c1ccc2c(c1)/C(=N/N=C1c3ccccc3Cc3ccccc31)c1cc([N+](=O)[O-])cc([N+](=O)[O-])c1-2`, the growth inhibition was 96% (active). `CC(C)C(C)/C=C\C(C)C1CCC2C3=CC=C4CC(O)CCC4(C)C3CCC21C` (stereo not drawn): the growth inhibition is 81% (active). Take `O=C1Nc2ccc(Br)cc2C1=Nc1ccc2c(c1)OCO2`: the growth inhibition is 54% (inactive).

As for `CCCCOCn1c(=O)[nH]c(=O)c2cc(Br)ccc21`, the growth inhibition was 32% (inactive). Take `Cc1ccc(S/C(=C\C(=O)O)c2ccccc2)cc1`: the growth inhibition was 72% (active). Consider `O=[N+]([O-])/C=C/c1cc(Cl)c(/C=C/[N+](=O)[O-])cc1Cl`, for which the growth inhibition is 77% (active).

`Cc1cc(S(=O)(=O)Nc2nnc3cnc4ccccc4n23)c(S)cc1Cl`: the growth inhibition is 82% (active). In the case of `O=C(/C=C/c1cc(Cl)cc(Cl)c1O)c1cccc(O)c1`, the growth inhibition was 97% (active). As for `NC1CCCCC1N.Nc1c(N=Nc2ccc(-c3ccc(N=Nc4cc(S(=O)(=O)[O-])c5ccccc5c4N)cc3)cc2)cc(S(=O)(=O)[O-])c2ccccc12.[OH3+].[OH3+].[Pt+4]`, the figure is 78% (active); as for `COC(=O)CCC(NC(=S)N/N=C(\C)c1ccccn1)C(=O)OC` (stereo not drawn), 79% (active).

Take `NC(=O)C(=O)NNc1ccccc1`: the growth inhibition was 89% (active). As for `COc1cc(C2SCC(=O)N2c2ccc(-c3ccc(-n4c(-c5ccccc5)nc5ccccc5c4=O)cc3)cc2)ccc1O` (stereo not drawn), the figure is 76% (active).

Consider `COc1ccc(/C=C/c2sc3ccccc3[n+]2CCCCI)cc1OC`, for which the growth inhibition was 46% (inactive). With `Cc1c(C(C)C)cc(OCCO)cc1C(C)C`, the growth inhibition is -18% (inactive). For `Cc1cc(NCCCCCCCCNc2cc(C)nc3cc(N)ccc23)c2ccc(N)cc2n1`, the growth inhibition is 98% (active). For `C=C(Cl)COC(=O)Nc1cccc(Cl)c1`, the growth inhibition is 80% (active). In the case of `CC(=O)OC1CC2C(C)(C)C(=O)C=C[C@]2(C)C2CCC3(C)C(=CCC3[C@H](CO)C[C@H](O)C(=O)C(C)(C)O)[C@]12C` (stereo partly drawn), the growth inhibition was 39% (inactive). Take `COc1ccc(/C=C/C(=O)c2ccccc2)cc1OC`: the growth inhibition was 79% (active). Take `COc1c(O)c(C=O)c(Br)c(C=O)c1O`: the growth inhibition is 98% (active). As for `O=[N+]([O-])c1cc(Cl)cnc1Br`, the growth inhibition is -48% (inactive). As for `Cc1ccc2c(c1)C1(SC(C)C(=O)N1c1ccc(Cl)cc1)C(=O)N2` (stereo not drawn), the growth inhibition was 98% (active). As for `COc1cc(CSc2ccc(O)cc2)cc(O)c1O`, the figure is -1% (inactive). Next, `Cc1ccc2c3ccc4c(c3n(C)c2c1)C(=O)C=CC4=O`: 77% (active). Consider `O=C(Nc1ccc(Cl)cc1)Nc1nnc2nc(C(C(=O)c3cccc([N+](=O)[O-])c3Cl)c3nc4nnc(NC(=O)Nc5ccc(Cl)cc5)n4[nH]c3=O)c(=O)[nH]n12`, for which the growth inhibition was 55% (inactive).

As to `O=C(O)C1CC(c2ccccc2)=NN1c1ccccc1` (stereo not drawn), the growth inhibition is 96% (active). Next, `CCCCc1ccc(-n2c(C)c(COC(=O)NC)c(COC(=O)NC)c2C)cc1`: 98% (active); `CCC(=O)c1cc(C(=O)C(=S)SC)cc(C(=O)C(=S)SC)c1`: 96% (active).

Regarding `CCn1c(O)c(C=Nc2ccccc2)s/c1=N/Nc1nc(-c2ccccc2)cs1`, the growth inhibition was 25% (inactive).

As for `Cc1ccccc1N=C(NO)c1ccccc1`, the growth inhibition was 29% (inactive). For `Cc1nc2ccccc2nc1NNc1ccccc1`, the growth inhibition was 28% (inactive).

For the origin of these results see PubChem BioAssay (NCI).
